Screening data as filed in PubChem BioAssay.
Hits are enriched below; roughly 3.5% of the tested compounds scored in any of these assays.
FBW7 activator: FBW7 E3 ligase activators, primary screen, biochemical, AlphaScreen, human. F-box/WD repeat-containing protein 7 (Homo sapiens), Q969H0. AlphaScreen FBW7–phospho-cyclin E peptide binding, activator screen. normalized activity (activation), % at 26.1 µM. hit rate 0.13% among 650,000. AID 1259310, 2017; in the data active means normalized activity above about 1.9%;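 further: purified mutant Fbw7 with reduced substrate affinity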
TEAD-YAP inh: TEAD-YAP interaction inhibition, primary screen, TEAD-YAP interaction inhibitor project, luminescence, HEK-TIYL cells; TEAD-Gal4/YAP UAS-luciferase luminescence; inhibition, % at 9.12 µM; hit rate 1.4% among 640,000; AID 1259422, 2018; in the data active means inhibition above about 32%;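 further: 0% = median of test compound wells and 100% = reference inhibitor wells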
GPR151 activ: activators of human GPR151, primary screen, cell-based, PathHunter beta-arrestin, luminescence | G-protein coupled receptor 151 (Homo sapiens), Q8TDV0 | PathHunter beta-arrestin GPR151 cells | activation, % at 11.2 µM | hit rate 1% among 650,000 | AID 1508602, 2020; in the data active means activation above about 4.9%;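 further: 0% = median of compound wells and 100% = cells with positive control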
MITF inh: MITF inhibitors, primary screen, biochemical, AlphaScreen, human; hit rate 0.91% among 650,000; AID 1259374, 2018; AlphaScreen MITF homodimerization, bead proximity signal; inhibition, % at 2.6 µM; in the data active means inhibition above about 50%;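 further: 0% = vehicle wells with protein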
Target sequence (O75030 whole entry, looked up): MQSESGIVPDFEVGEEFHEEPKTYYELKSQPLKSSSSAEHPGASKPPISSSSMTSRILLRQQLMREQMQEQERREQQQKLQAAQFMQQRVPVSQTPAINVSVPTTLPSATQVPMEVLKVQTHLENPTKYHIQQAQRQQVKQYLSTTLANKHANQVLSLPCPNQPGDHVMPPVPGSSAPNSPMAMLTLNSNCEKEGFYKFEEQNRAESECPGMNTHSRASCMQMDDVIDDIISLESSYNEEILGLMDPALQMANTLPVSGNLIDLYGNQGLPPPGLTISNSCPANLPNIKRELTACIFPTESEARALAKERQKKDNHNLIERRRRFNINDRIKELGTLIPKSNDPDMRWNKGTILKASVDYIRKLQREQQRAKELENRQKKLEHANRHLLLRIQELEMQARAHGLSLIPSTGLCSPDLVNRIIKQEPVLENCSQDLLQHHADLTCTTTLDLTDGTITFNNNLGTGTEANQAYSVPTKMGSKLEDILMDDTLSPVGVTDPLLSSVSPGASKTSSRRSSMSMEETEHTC
Numbers without * were called inactive.

SMILES	FBW7 activator	TEAD-YAP inh	GPR151 activ	MITF inh
O=C(NCc1ccco1)C1CC(=O)N(c2ccc(F)cc2)C1 (stereo not given)	0	0	-1	1
Cc1ccc(C(=O)/C=C/Nc2ccc(O)cc2C)cc1	0	40*	-1	11
O=C(Nc1nc2ccccc2[nH]1)c1ccc(Cl)cc1Cl	0	84*	-11	-10
CCOC(=O)c1ccccc1NC(=O)C1CCN(c2ccc(-c3cccs3)nn2)CC1	0	3	0	8
COc1ccc(C2CC(=O)C3=C(C2)NC(C)=C(C(=O)OCCOc2ccccc2)C3c2ccc(Cl)c(Cl)c2)cc1 (stereo not given)	0	6	1	-8
O=C(CNCCCN1CCOCC1)Nc1ccc(N2CCCCC2)cc1	0	-2	1	50
Cc1ccc(-n2c(C)ccc2-c2ccccc2)cc1C	0	0	-1	11
O=C(Nc1ccc(Oc2ccc([N+](=O)[O-])c3cnccc23)cc1)c1ccco1	0	39*	-2	19
COc1ccc(/C=C(/NC(=O)c2ccccc2)C(=O)Nc2ccc(C)c(C)c2)cc1OC	1	0	0	23
OC1CCN(c2ccc(Nc3nccc(-c4cc(F)cc(N5CCOCC5)c4)n3)cc2)CC1	0	48*	1	10
CCN(CC)C(=O)C1CCCN(c2nc(NCCN(C(C)C)C(C)C)c3ncn(-c4ccccc4)c3n2)C1 (stereo not given)	0	41*	-1	7
CCOC(=O)C1CCN(S(=O)(=O)c2ccc([N+](=O)[O-])cc2)CC1	0	-1	1	-5
Cc1ccc(/C=C/C(=O)Nc2sccc2C(N)=O)o1	1	-42	-4	5
COc1cccc(-c2ccc(NC(=O)C3CCCN(Cc4ccon4)C3)cc2)c1 (stereo not given)	0	1	-2	11
O=[N+]([O-])c1ccc(-c2ccc(/C=N/N3CCOCC3)o2)cc1	0	-79	-1	-10
O=C(Cn1c(=O)n(Cc2ccco2)c(=O)c2oc3ccccc3c21)NCCc1ccccc1	0	0	0	-11
COc1ccc(C2=Nn3c(nnc3-c3ccc(OC)cc3)SC2)cc1	0	49*	1	0
CC1(C)CC(=O)C2=C(C1)N(c1cccc([N+](=O)[O-])c1)C(N)=C(C#N)C2c1ccc(C(C)(C)C)s1 (stereo not given)	0	-4	0	11
O=C(c1ccccc1-c1ccccc1)N1CCN(c2ccccn2)CC1	0	52*	-1	19
COc1ccc(-c2cc(Nc3cccc(C(F)(F)F)c3)ncn2)cn1	0	8	0	-6
CN(C)S(=O)(=O)c1cccc(C(=O)Nc2cccc(O)c2)c1	0	58*	0	-10
Cc1cccc(NC(=O)c2cc(Cl)ccc2[N+](=O)[O-])c1	0	45*	-1	0
COc1cc(C(=O)N2N=C(C3CC3)CC2(O)C(F)(F)F)cc(OC)c1OC (stereo not given)	0	10	-1	-1
O=C(N=C1N=C2C=CC(I)=CN2Cc2ccccc21)c1cccs1	0	-32	0	10
C/C(=N\NC(=O)CCc1ccccc1)c1ccc(O)cc1	0	6	0	2
SMILES	FBW7 activator	TEAD-YAP inh	GPR151 activ	MITF inh
COc1ccc(-c2c(C)oc3cc(OS(C)(=O)=O)ccc3c2=O)cc1OC	0	34*	-1	13
CCCn1cc(CN2CCN(Cc3cccs3)C(CCO)C2)c(C)n1 (stereo not given)	0	-13	3	-2
O=C(N/N=C\C=N/NC(=O)c1ccncc1)c1ccncc1	0	-4	1	4
CNS(=O)(=O)c1cccc(C(=O)OC(C(=O)c2c[nH]c3ccccc23)c2ccccc2)c1 (stereo not given)	0	5	0	-7
Oc1ccc(Nc2nc(-c3ccc(O)c(O)c3)cs2)cc1	0	-78	0	54*
CC(C)n1cnc2c(Nc3ccccc3)nc(-c3ccc(C(N)=O)cc3)nc21	0	44*	-1	-1
O=C(CSc1nc2[nH]ncc2c(=O)n1-c1ccccc1)Nc1ccc(F)c(F)c1	0	61*	0	1
CCN1/C(=C/c2ccc3ccccc3[n+]2CC)Sc2ccc(Br)cc21	-1	71*	1	16
O=C1CCCN1CCCNc1nc(-c2ccc(N3CCOCC3)nc2)nc2c1ncn2-c1ccsc1	0	48*	-2	-10
CC(=O)Nc1nc(-c2ccc3c(c2)CCN3C(=O)C2CC2)c(C)s1	0	75*	1	3
O=C(CSc1nc(=O)n(CCCO)c2c1CCCC2)N1CCCCC1	-1	-5	4	-1
O=C(NCCc1ccco1)C(=O)NCC1CCCN1S(=O)(=O)c1ccccc1 (stereo not given)	0	32*	1	14
CCCCN(C)C(=O)c1nn(-c2cccc(OC)c2)c(=O)c2ccccc12	0	8	0	3
CCN(CC)C(=O)C1CCCN(c2nc(Nc3ccc(NC(C)=O)cc3)c3ncn(Cc4ccc(C(F)(F)F)cc4)c3n2)C1 (stereo not given)	0	3	0	0
O=C1c2ccccc2C(=O)C1(Nc1ccc(OCc2ccccc2Cl)cc1)c1ccccc1	0	32*	0	14
c1ccc(-c2csc3nc(CN4CCOCC4)nc(NCCc4ccccn4)c23)cc1	0	2	-2	4
O=C(Nc1ccccc1O)c1ccc(Cl)c([N+](=O)[O-])c1	0	-3	2	0
COc1ccc(-n2cnc(N/C(C)=C\C(C)=O)c2C(=O)c2ccccc2)cc1	0	26	1	-3
COc1cc(C(=O)OCC(=O)NNC(=O)c2ccccc2)c([N+](=O)[O-])cc1OC	0	9	-1	6
N#Cc1c(NC(=O)c2cccc3ccccc23)sc2c1CCC2	0	58*	-1	-11
COC(=O)c1cccc(NC(=O)CSc2nc3ncnc(N)c3[nH]2)c1	0	13	-2	-2
CCOc1ccc(C2C(C#N)=C(N)N(c3ccc(C)cc3)C3=C2C(=O)CCC3)cc1 (stereo not given)	0	57*	0	-9
CC(CC(=O)Nc1ccc(-c2cn3ccsc3n2)cc1)c1ccccc1 (stereo not given)	0	-9	0	9
COCCCNC(=O)c1ccc(OC(C)=O)cc1	0	4	0	-3
O=C(O)c1[nH]c(=O)[nH]c(=O)c1CNCCO	0	8	-2	16
O=C(NCc1nc2ccccc2[nH]1)c1cncc(-c2ccc(C(=O)NC3CC3)cc2)c1	0	2	0	-1
Cc1ccc2cc3c(nc2c1)-c1ccccc1C3	0	60*	-10	9
Cc1cccc2cc3c(nc12)OC(C)C(=O)N(Cc1cccnc1)C3 (stereo not given)	0	1	0	-2
CNc1nc(Nc2ccc(OC)cc2)c2nccnc2n1	2.9*	5	-1	17
